Consider 29 compounds from PubChem BioAssay AID743320 (Broad Institute, 2014).

The structures appear in SMILES notation. Results with a measured potency or affinity are listed apart. The source made the active and inactive calls.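 Rule for the calls: active = signal drop whose fitted half-maximal potency is at most twice the top valid dose tested; inconclusive = flat curve inhibiting 30 to 70 percent, or a poor fit; inactive = the rest.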

This test deals with Endoplasmic reticulum aminopeptidase 2 (Homo sapiens) (UniProt Q6P179). Put plainly: inhibition of ERAP2 arginine-AMC cleavage – biochemical, fluorescence plate reader, cherry-picked, set 2, selectivity assay for selective ERAP1 modulator project, dose response (AID 743320). To be noted: recombinant ERAP2, Arg-AMC fluorescence, 1 h; series mostly up to 11 µM.
Chain of Endoplasmic reticulum aminopeptidase 2 (Homo sapiens) (Q6P179 whole entry, looked up): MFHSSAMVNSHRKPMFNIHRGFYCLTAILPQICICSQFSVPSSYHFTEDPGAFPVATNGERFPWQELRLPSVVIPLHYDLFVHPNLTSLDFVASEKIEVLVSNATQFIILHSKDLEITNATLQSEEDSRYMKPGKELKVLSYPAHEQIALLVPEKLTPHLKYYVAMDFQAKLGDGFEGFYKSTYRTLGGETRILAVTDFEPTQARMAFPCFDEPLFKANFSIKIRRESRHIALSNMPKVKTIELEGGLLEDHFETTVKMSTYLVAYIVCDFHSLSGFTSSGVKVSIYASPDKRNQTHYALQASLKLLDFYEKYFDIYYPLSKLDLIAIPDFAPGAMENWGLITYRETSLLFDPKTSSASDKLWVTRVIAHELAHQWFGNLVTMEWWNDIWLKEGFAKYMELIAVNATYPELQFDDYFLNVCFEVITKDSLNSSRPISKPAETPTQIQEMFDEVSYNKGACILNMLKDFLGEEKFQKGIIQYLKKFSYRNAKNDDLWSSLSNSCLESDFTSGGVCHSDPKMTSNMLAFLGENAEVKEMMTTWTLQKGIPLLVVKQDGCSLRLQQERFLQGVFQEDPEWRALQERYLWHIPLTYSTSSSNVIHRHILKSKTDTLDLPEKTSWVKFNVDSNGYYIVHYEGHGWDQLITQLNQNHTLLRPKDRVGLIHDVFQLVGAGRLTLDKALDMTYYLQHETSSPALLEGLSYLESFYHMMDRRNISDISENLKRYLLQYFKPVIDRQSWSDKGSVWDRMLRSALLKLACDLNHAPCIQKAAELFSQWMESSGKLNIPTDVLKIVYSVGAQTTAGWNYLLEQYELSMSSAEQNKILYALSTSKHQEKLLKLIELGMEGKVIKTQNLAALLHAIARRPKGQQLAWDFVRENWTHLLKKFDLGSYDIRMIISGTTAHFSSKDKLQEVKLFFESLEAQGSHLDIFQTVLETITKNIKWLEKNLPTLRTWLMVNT
Turning to `Cc1noc(C)c1NC(=O)N(C)C[C@@H]1Oc2c(NC(=O)Nc3ccccc3)cccc2C(=O)N([C@H](C)CO)C[C@@H]1C`, the result was inactive.
Regarding `C[C@@H]1CCCCO[C@@H](CN(C)C(=O)CCC(F)(F)F)[C@@H](C)CN([C@@H](C)CO)C(=O)c2cc(NS(=O)(=O)c3ccc(Cl)cc3)ccc2O1`, the outcome was inactive.
In the case of `COc1cc2cc(C(=O)N3CCN(Cc4ccc5c(c4)OCO5)CC3)c(=O)oc2cc1OC` it was “inactive”.
`COc1ccc(CN(C)C[C@@H]2OCCCC[C@H](C)Oc3ccc(NS(=O)(=O)c4cccs4)cc3C(=O)N([C@@H](C)CO)C[C@@H]2C)cc1`: the outcome was inactive.
As to `C[C@@H]1CCCCO[C@@H](CN(C)CC2CC2)[C@@H](C)CN([C@H](C)CO)C(=O)c2cc(NS(=O)(=O)c3cccs3)ccc2O1`, the result was inactive.
`C[C@H]1CN([C@@H](C)CO)C(=O)c2cccc(NC(=O)Nc3ccc(C(F)(F)F)cc3)c2O[C@@H]1CN(C)C`: the outcome was inactive.
On to `C[C@@H]1CCCCO[C@@H](CN(C)CC2CCCCC2)[C@H](C)CN([C@@H](C)CO)C(=O)c2cc(NC(=O)Nc3ccccc3)ccc2O1`, for which the outcome was inactive.
Regarding `C[C@@H]1CCCCO[C@@H](CN(C)C)[C@@H](C)CN([C@@H](C)CO)C(=O)c2cc(NS(=O)(=O)c3ccc(F)cc3)ccc2O1`, the outcome was inactive.
In the case of `C[C@@H]1CCCCO[C@@H](CN(C)S(C)(=O)=O)[C@@H](C)CN([C@@H](C)CO)C(=O)c2cc(NS(=O)(=O)c3ccc(Cl)cc3)ccc2O1` it was “inactive”; in that of `COc1ccc2c3c([nH]c2c1)[C@H](CO)N(Cc1cc(F)ccc1F)CC31CN(C)C1`, “inactive”.
For `O=C(C[C@H]1CC[C@@H]2[C@H](COC[C@@H](O)CN2C(=O)Nc2cccc(Cl)c2)O1)N1CCCCC1`, the outcome was inactive.
The entry for `CNC[C@H]1OCCCC[C@@H](C)Oc2ccc(NS(=O)(=O)c3ccc(C)cc3)cc2C(=O)N([C@@H](C)CO)C[C@H]1C` is “inactive”.
In the case of `Cc1noc(C)c1S(=O)(=O)Nc1ccc2c(c1)C(=O)N([C@H](C)CO)C[C@@H](C)[C@@H](CN(C)CC1CCCCC1)OCCCC[C@@H](C)O2` it was “inactive”; in that of `Cc1cc(=O)oc2c(CN3CCN(C)CC3)c(O)c(Cl)cc12`, “inactive”; in that of `C[C@@H]1CCCCO[C@@H](CN(C)Cc2ccc3c(c2)OCO3)[C@@H](C)CN([C@H](C)CO)C(=O)c2cc(NS(=O)(=O)c3cccs3)ccc2O1`, “inactive”.
With `CCCN(C)C[C@@H]1OCCCC[C@@H](C)Oc2ccc(NS(=O)(=O)c3ccc(OC)cc3)cc2C(=O)N([C@H](C)CO)C[C@@H]1C`, the outcome was inactive.
The entry for `COc1ccc(C(=O)O)cc1S(=O)(=O)Nc1cc(C(F)(F)F)ccc1N1CCCCC1` is “inactive”; for `COc1ccc(CN(C)C[C@@H]2OCCCC[C@@H](C)Oc3ccc(NS(=O)(=O)c4cccs4)cc3C(=O)N([C@H](C)CO)C[C@H]2C)cc1` it is “inactive”; for `O=C(O)c1cccc(NC(=O)c2ccccc2NC(=O)c2cccc([N+](=O)[O-])c2)c1` it is “inactive”.
In the case of `COCCCn1c(C(=O)N2CCOCC2)cc2c(=O)n3ccccc3nc21`, the result was inactive.
In the case of `COc1ccc(S(=O)(=O)Nc2ccc3c(c2)C(=O)N([C@@H](C)CO)C[C@H](C)[C@H](CN(C)C)OCCCC[C@@H](C)O3)cc1` it was “inactive”; in that of `COc1ccc(CN(C)C[C@@H]2OCCCC[C@H](C)Oc3ccc(NS(=O)(=O)c4cccs4)cc3C(=O)N([C@H](C)CO)C[C@@H]2C)cc1`, “inactive”.
`COc1cccc(S(=O)(=O)N(C)C[C@@H]2Oc3ncccc3C(=O)N([C@H](C)CO)C[C@@H]2C)c1`: the outcome was inactive.
Consider `O=C(CSc1cn[nH]n1)Nc1cccc(C(=O)O)c1`, for which the result was inactive.
In the case of `O=C(C[C@@H]1CC[C@@H]2[C@H](COC[C@H](O)CN2C(=O)Nc2cccc(Cl)c2)O1)N1CCCCC1`, the result was inactive.
As to `COc1ccc(NC(=O)Nc2ccc3c(c2)C(=O)N([C@H](C)CO)C[C@@H](C)[C@H](CN(C)Cc2ccc(C(=O)O)cc2)OCCCC[C@@H](C)O3)cc1`, the result was inactive.
In the case of `O=C(O)c1ccccc1NS(=O)(=O)c1cccc(-n2sc3ccccc3c2=O)c1` it was “inactive”; in that of `Cc1ccccc1-c1ccc2c(c1)O[C@@H](CN(C)Cc1ccc(C(=O)O)cc1)[C@@H](C)CN([C@@H](C)CO)S2(=O)=O`, “inactive”.
For `C[C@@H]1CCCCO[C@H](CN(C)Cc2ccccc2)[C@H](C)CN([C@H](C)CO)C(=O)c2cc(NS(=O)(=O)c3ccccc3)ccc2O1`, the outcome was inactive.
